# Data as given in PubChem BioAssay.
# Several values for one entry are separate records, joined by “and”; a condition that tells them apart may be missing. Identical values can stand only once. Records with an inconclusive call do not appear. For part of these data: Entries with a potency or affinity are not part of this list. Activity calls are given as the source filed them. Unless noted, no rule for the calls is given here.
# What was measured:
# [1] = JHH-DIPG-1 glioma cell viability, MIPE5.0 library, CellTiter-Glo luminescence, qHTS (AID 1347067; cut-off not given, nearly all actives have AC50 up to about 26 µM;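 also: cells exposed to compound for 48 hours before readout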); settings: JHH-DIPG-1 glioma viability, CellTiter-Glo ATP luminescence
# [2] = restoration of touch response, mutant HTT neurons – whole organism, C. elegans mechanosensory neurons, N-terminal huntingtin (AID 1599); settings: C. elegans polyQ-huntingtin mechanosensory neurons, stronger effect = higher value
# [3] = GFP-Q80 aggregate reduction, neuronal-like cells, cell-based, NGF-treated PC12, GFPQ80 (AID 1614); settings: PC12 NGF-treated GFP-polyQ80 inclusion reduction;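 also: lower means fewer inclusions and 0 means no inclusions at all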
# [4] = 75Q-TubH aggregate inhibition, S. cerevisiae, yeast (AID 1616); settings: S. cerevisiae 75Q-TubH polyglutamine aggregation suppression; stronger effect = higher value
# [5] = compounds altering viability of human ES cells (AID 493140); settings: human embryonic stem cell survival screen; stronger effect = higher value;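 also: cells exposed to compounds for four days before counting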
# [6] = tested on: Hepatitis C virus NS3 helicase; assay: blockers of NS3h binding to ssDNA – biochemical, fluorescence polarization, LOPAC1280 library, primary screen (AID 687035; in the data active = inhibition above about 37%); settings: Purified HCV NS3 helicase, Cy5-dT15 ssDNA binding fluorescence polarization; stronger effect = higher value; concentration not given here
# [7] = compounds altering Cy5-DNA-NS3h complex signal – biochemical, LOPAC1280, artefact control for HCV NS3 helicase inhibitor project (AID 687037); settings: Cy5-DNA-NS3h complex fluorescence interference counterscreen
# [8] = viability loss in pontine glioma line – cell-based, SU-DIPG-XVII, MIPE5.0, CellTiter-Glo, qHTS, dose response (AID 1347060; cut-off not given, nearly all actives have AC50 up to about 26 µM;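 as to AC50: cells exposed to compound for 48 hours before viability readout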); settings: CellTiter-Glo ATP luminescence
# [9] = viability loss in pontine glioma line – cell-based, JHH-DIPG-1, MIPE4.0, CellTiter-Glo, qHTS, dose response (AID 1347062; cut-off not given, nearly all actives have AC50 up to about 27 µM;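 as to AC50: cells exposed to compound for two days before readout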); settings: JHH-DIPG-1 viability, CellTiter-Glo ATP luminescence
# [10] = growth inhibition of DIPG cells – cell-based, MIPE4.0 library, CellTiter-Glo luminescence, qHTS (AID 1347066; cut-off not given, nearly all actives have AC50 up to about 30 µM;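 also: cells exposed to compound for 48 hours before readout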); settings: SU-DIPG-VI viability, CellTiter-Glo ATP luminescence
# [11] = growth inhibition of DIPG cells – cell-based, MIPE5.0 library, qHTS (AID 1347068; cut-off not given, nearly all actives have IC50 up to about 30 µM); settings: SU-DIPG-XXV viability
# [12] = blockers of cellular phospholipid synthesis – cell-based, LOPAC library, screen 4, primary screen (AID 1347384); settings: animal cells, phospholipid biosynthesis inhibition screen; at 10 µM
# [13] = viability loss in pontine glioma line – cell-based, SU-DIPG-XIII, MIPE4.0, CellTiter-Glo, qHTS, dose response (AID 1347061; cut-off not given, nearly all actives have AC50 up to about 37 µM;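 also: cells exposed to compound for 48 hours before readout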); settings: CellTiter-Glo ATP luminescence
# [14] = viability loss in pontine glioma line – cell-based, SU-DIPG-IV, MIPE4.0, CellTiter-Glo, qHTS, dose response (AID 1347063; cut-off not given, nearly all actives have AC50 up to about 30 µM;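 also: compound exposure lasted 48 hours before the viability readout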); settings: CellTiter-Glo ATP luminescence
# [15] = growth inhibition, single agents and combos, LFS_MB_1R, cell-based, cisplatin or BGB combos, synergistic combos for chromothripsis tumors (AID 1671452; in the data active = inhibition above about 80%;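 also: cells exposed for 96 hours before readout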); settings: LFS_MB_1R medulloblastoma cells, stronger effect = higher value
# [16] = growth inhibition, MDA-MB-436, cell-based, BGB or cisplatin combos, synergistic combos for chromothripsis tumors (AID 1671458); settings: MDA-MB-436 breast carcinoma growth inhibition, drug combinations, stronger effect = higher value;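 also: cells exposed for 96 hours; 0% = vehicle DMSO and 100% = killing by high DMSO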
# [17] = BT084 cell growth, single and combined drugs, ICGC_MB145, cisplatin and BGB IC40 combos (AID 1671461; in the data active = inhibition above about 80%;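 also: cells exposed to drugs for 96 hours; 0% = vehicle DMSO and 100% = high DMSO full killing control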); settings: BT084 medulloblastoma cells, drug combinations, stronger effect = higher value
# [18] = RCMB18 cell growth, single agent and combined, cisplatin and BGB IC40 combos (AID 1671462; in the data active = inhibition above about 80%;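 also: cells exposed to compound for four days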); settings: RCMB18 medulloblastoma cells, stronger effect = higher value
# [19] = CRL1545 cell growth, single agent and combined, cisplatin and BGB IC20 combos (AID 1671464; in the data active = inhibition above about 80%;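 also: cells exposed to compound for 96 hours before readout; 0% = vehicle DMSO and 100% = high DMSO killing control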); settings: CRL1545 osteosarcoma cells, stronger effect = higher value
# [20] = viability loss in pontine glioma line – cell-based, SU-DIPG-XXV, MIPE5.0, CellTiter-Glo, qHTS, dose response (AID 1347065; cut-off not given, nearly all actives have AC50 up to about 26 µM;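 also: cells exposed to compound for 48 hours before ATP readout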); settings: CellTiter-Glo ATP luminescence
# [21] = measured here: combination with BGB IC40, at 0.05 µM
# [22] = measured here: combination with cisplatin, at 0.5 µM
# [23] = measured here: combination with cisplatin, at 5 µM
# [24] = measured here: BGB combination, at 0.5 µM
# [25] = measured here: BGB combination, at 5 µM
# [26] = measured here: cisplatin combination, at 0.5 µM
# [27] = measured here: cisplatin combination, at 5 µM
# [28] = cisplatin combination, at 0.5 µM
# [29] = measured here: BGB IC40 combination 0.05 uM, at 0.05 µM
# [30] = measured here: BGB IC40 combination, at 0.05 µM
# [31] = measured here: with BGB IC20 combination, at 0.5 µM
# [32] = measured here: with cisplatin IC20 combination, at 0.5 µM
compound,measurement,setting,value
CN[C@H]1CC[C@@H](c2ccc(Cl)c(Cl)c2)c2ccccc21,AC50,[1],16.6 µM (active)
CCCNCC(O)COc1ccccc1C(=O)CCc1ccccc1 (stereo not drawn),rescue above control,[2],2.07
same,inclusion score,[3],2
same,aggregation suppression score,[4],0.81
same,survival,[5],6.75 (inactive)
same,inhibition,[6],-1% (inactive)
same,fluorescence ratio (interference),[7],1 (inactive)
same,outcome,[8],inactive
same,outcome,[9],inactive
same,outcome,[10],inactive
same,outcome,[11],inactive
same,outcome,[12],inactive
Clc1ccc2c(c1)C(N1CCNCC1)=Nc1ccccc1O2,rescue above control,[2],6.68
same,aggregation suppression score,[4],1.13
same,inhibition,[6],-4% (inactive)
same,fluorescence ratio (interference),[7],1 (inactive)
same,outcome,[13],inactive
same,outcome,[9],inactive
same,outcome,[14],inactive
same,outcome,[10],inactive
same,outcome,[12],inactive
CCCCCCNC(=O)n1cc(F)c(=O)[nH]c1=O,outcome,[8],inactive
same,outcome,[9],inactive
same,outcome,[10],inactive
same,outcome,[1],inactive
same,outcome,[12],inactive
same,inhibition,[15]; at 0.5 µM,-10.6% (inactive) and -21.3% (inactive)
same,inhibition,[15]; [21],-28.1% and 5.33%
same,inhibition,[15]; [22],-15.3% and -53.6%
same,inhibition,[15]; [23],-40% and -9.49%
same,inhibition,[16]; at 0.5 µM,-3.42% (inactive) and -19.4% (inactive)
same,inhibition,[16]; [24],-7.14% and -19.3%
same,inhibition,[16]; [25],9.33% and -1.4%
same,inhibition,[16]; [26],-19.1% and -44.2%
same,inhibition,[16]; [27],33.3% and 25.8%
same,inhibition,[17]; at 0.5 µM,-1.98% (inactive) and -19.4% (inactive)
same,inhibition,[17]; [28],-28.3% and -28.4%
same,inhibition,"[17]; cisplatin combination, at 5 µM",-14.4% and -69.9%
same,inhibition,[17]; [29],-34% and -12%
same,inhibition,"[17]; single agent, at 5 µM",6.42% and -7.55%
same,inhibition,[18]; at 0.5 µM,-8.71% (inactive) and -17.6% (inactive)
same,inhibition,"[18]; cisplatin combo, at 5 µM",-32.4% and 29.2%
same,inhibition,[18]; [30],-13.3% and -15%
same,inhibition,[18]; [22],-7.21% and -15.6%
same,inhibition,"[18]; single agent, at 5 µM",54.2% and -12.5%
same,inhibition,[19]; at 0.5 µM,-38.9% (inactive) and -6.62% (inactive)
same,inhibition,[19]; [31],-31.2% and -14.7%
same,inhibition,[19]; [32],-45.1% and -2.6%
same,inhibition,"[19]; single agent, at 0.05 µM",-9.97% and 20.9%
same,inhibition,"[19]; single agent, at 5 µM",-10.7% and 10.5%
CCc1cccc2c3c([nH]c12)C(CC)(CC(=O)O)OCC3 (stereo not drawn),rescue above control,[2],-7.42
same,inclusion score,[3],2
same,aggregation suppression score,[4],0.918
same,survival,[5],14.8 (inactive)
same,inhibition,[6],-3% (inactive)
same,fluorescence ratio (interference),[7],1 (inactive)
same,outcome,[13],inactive
same,outcome,[9],inactive
same,outcome,[14],inactive
same,outcome,[10],inactive
same,outcome,[12],inactive
CCc1nc(N)nc(N)c1-c1ccc(Cl)cc1,rescue above control,[2],26.6
same,aggregation suppression score,[4],0.999
same,survival,[5],16.9 (inactive)
same,AC50,[8],3.72 µM (active)
same,outcome,[13],inactive
same,outcome,[14],inactive
same,outcome,[10],inactive
same,outcome,[1],inactive
same,outcome,[11],inactive
Cc1ccccc1C(OCCN(C)C)c1ccccc1 (stereo not drawn),rescue above control,[2],-6.28
same,inclusion score,[3],2
same,aggregation suppression score,[4],1.25
same,survival,[5],11.9 (inactive)
same,inhibition,[6],-2% (inactive)
same,fluorescence ratio (interference),[7],0.9 (inactive)
same,outcome,[13],inactive
same,outcome,[9],inactive
same,outcome,[14],inactive
same,outcome,[10],inactive
same,outcome,[12],inactive
Cc1ccc(-c2cc(C(F)(F)F)nn2-c2ccc(S(N)(=O)=O)cc2)cc1,rescue above control,[2],17.2
same,aggregation suppression score,[4],0.638
same,outcome,[9],inactive
same,outcome,[14],inactive
same,AC50,[1],10.5 µM (active)
same,outcome,[11],inactive
same,outcome,[12],inactive
COc1ccccc1OCC(O)COC(N)=O (stereo not drawn),rescue above control,[2],1.68
same,inclusion score,[3],2
same,aggregation suppression score,[4],1.52
same,survival,[5],33.1 (inactive)
same,outcome,[13],inactive
same,outcome,[9],inactive
same,outcome,[10],inactive
CN(C)CCc1c[nH]c2ccc(C[C@H]3COC(=O)N3)cc12,outcome,[13],inactive
same,outcome,[9],inactive
same,outcome,[14],inactive
same,outcome,[10],inactive
CN1CCCC(n2nc(Cc3ccc(Cl)cc3)c3ccccc3c2=O)CC1 (stereo not drawn),AC50,[9],2.35 µM (active)
same,AC50,[14],6.62 µM (active)
NC(=O)N1c2ccccc2CC(=O)c2ccccc21,outcome,[13],inactive
same,outcome,[9],inactive
same,outcome,[14],inactive
same,outcome,[10],inactive
c1ccc2[nH]c(-c3cscn3)nc2c1,rescue above control,[2],-3.36
same,inclusion score,[3],2
same,aggregation suppression score,[4],0.142
same,survival,[5],7.75 (inactive)
same,outcome,[13],inactive
same,outcome,[9],inactive
same,outcome,[14],inactive
same,outcome,[20],inactive
same,outcome,[10],inactive
same,outcome,[1],inactive
same,outcome,[11],inactive
Cn1cnc([N+](=O)[O-])c1Sc1ncnc2nc[nH]c12,rescue above control,[2],-3.67
same,inclusion score,[3],2
same,aggregation suppression score,[4],1.11
same,survival,[5],7.25 (inactive)
same,inhibition,[6],-2% (inactive)
same,fluorescence ratio (interference),[7],1 (inactive)
same,outcome,[14],inactive
same,AC50,[20],6.61 µM (active)
same,outcome,[12],inactive
same,inhibition,[15]; at 0.5 µM,-1.99% (inactive) and -33.4% (inactive)
same,inhibition,[15]; [21],-14.2% and -22.8%
same,inhibition,[15]; [22],-2.77% and -51.2%
same,inhibition,[15]; [23],10.1% and -28.7%
same,inhibition,[16]; at 0.5 µM,-2.35% (inactive) and 8.87% (inactive)
same,inhibition,[16]; [24],-11.4% and 6.51%
same,inhibition,[16]; [25],17.6% and 21.4%
same,inhibition,[16]; [26],-16% and 2.87%
same,inhibition,[16]; [27],26.8% and 35.6%
same,inhibition,[17]; at 0.5 µM,-16.8% (inactive) and 4.68% (inactive)
same,inhibition,[17]; [28],-15.8% and -6.89%
same,inhibition,"[17]; cisplatin combination, at 5 µM",-45.6% and -9.16%
same,inhibition,[17]; [29],2.92% and 62.8%
same,inhibition,"[17]; single agent, at 5 µM",-13.5% and -5.72%
same,inhibition,[18]; at 0.5 µM,-11.9% (inactive) and -11.3% (inactive)
same,inhibition,"[18]; cisplatin combo, at 5 µM",4.98% and -8.51%
same,inhibition,[18]; [30],-6.18% and -2.54%
same,inhibition,[18]; [22],-8.48% and -16.8%
same,inhibition,"[18]; single agent, at 5 µM",-19.3% and -29.9%
same,inhibition,[19]; at 0.5 µM,-10.1% (inactive) and 15.6% (inactive)
same,inhibition,[19]; [31],23.3% and -13%
same,inhibition,[19]; [32],-26.8% and 29.9%
same,inhibition,"[19]; single agent, at 0.05 µM",10.6% and 46.1%
same,inhibition,"[19]; single agent, at 5 µM",25.6% and 21%
O=C1C(CCS(=O)c2ccccc2)C(=O)N(c2ccccc2)N1c1ccccc1 (stereo not drawn),rescue above control,[2],-11.1
same,inclusion score,[3],1.5
same,aggregation suppression score,[4],0.341
same,survival,[5],40.2 (inactive)
